About 21,000 targets were measured; listed, in parts, are those with the largest changes and a random draw of the rest.
Compound: Cc1cc(ccc1-c1ccccc1)C(=O)N1CCCN(CC1)C(=O)CCl [compound 10]
Experiment: probe-labelled cysteine peptide fold change vs DMSO (competition) (log2 fold change); higher = less target engagement (more negative = stronger competition)
Conditions: THP-1, incubation time: 4 h
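Further: competitive profiling in live THP-1 cells: cysteine peptides tagged with an iodoacetamide desthiobiotin (IA-DTB) probe, intensity after compound treatment relative to DMSO-treated cells.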

Chain of UniProt Q9UHI6 (Q9UHI6 whole entry, looked up): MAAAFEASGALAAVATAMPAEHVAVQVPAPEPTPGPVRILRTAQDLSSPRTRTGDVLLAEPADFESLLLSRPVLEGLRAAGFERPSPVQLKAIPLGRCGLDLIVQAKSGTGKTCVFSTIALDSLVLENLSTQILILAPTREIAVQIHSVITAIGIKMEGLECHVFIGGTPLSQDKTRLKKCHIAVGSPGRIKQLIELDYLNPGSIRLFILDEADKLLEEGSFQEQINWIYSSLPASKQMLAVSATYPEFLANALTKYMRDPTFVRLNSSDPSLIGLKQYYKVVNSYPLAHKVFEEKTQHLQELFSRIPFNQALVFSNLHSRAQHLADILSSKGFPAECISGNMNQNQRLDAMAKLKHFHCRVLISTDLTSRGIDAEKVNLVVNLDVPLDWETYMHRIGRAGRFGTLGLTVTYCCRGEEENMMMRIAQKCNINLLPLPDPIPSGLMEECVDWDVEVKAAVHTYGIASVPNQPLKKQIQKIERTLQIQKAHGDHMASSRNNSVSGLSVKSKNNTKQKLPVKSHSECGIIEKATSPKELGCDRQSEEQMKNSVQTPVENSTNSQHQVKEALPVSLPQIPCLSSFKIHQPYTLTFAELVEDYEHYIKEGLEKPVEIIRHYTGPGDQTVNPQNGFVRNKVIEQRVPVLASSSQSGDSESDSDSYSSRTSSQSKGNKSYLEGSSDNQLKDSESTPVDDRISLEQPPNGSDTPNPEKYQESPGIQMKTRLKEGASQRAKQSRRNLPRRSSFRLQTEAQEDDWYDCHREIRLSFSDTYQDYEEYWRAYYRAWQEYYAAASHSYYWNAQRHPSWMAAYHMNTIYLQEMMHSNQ
Chain of UniProt O60610 (O60610 whole entry, looked up): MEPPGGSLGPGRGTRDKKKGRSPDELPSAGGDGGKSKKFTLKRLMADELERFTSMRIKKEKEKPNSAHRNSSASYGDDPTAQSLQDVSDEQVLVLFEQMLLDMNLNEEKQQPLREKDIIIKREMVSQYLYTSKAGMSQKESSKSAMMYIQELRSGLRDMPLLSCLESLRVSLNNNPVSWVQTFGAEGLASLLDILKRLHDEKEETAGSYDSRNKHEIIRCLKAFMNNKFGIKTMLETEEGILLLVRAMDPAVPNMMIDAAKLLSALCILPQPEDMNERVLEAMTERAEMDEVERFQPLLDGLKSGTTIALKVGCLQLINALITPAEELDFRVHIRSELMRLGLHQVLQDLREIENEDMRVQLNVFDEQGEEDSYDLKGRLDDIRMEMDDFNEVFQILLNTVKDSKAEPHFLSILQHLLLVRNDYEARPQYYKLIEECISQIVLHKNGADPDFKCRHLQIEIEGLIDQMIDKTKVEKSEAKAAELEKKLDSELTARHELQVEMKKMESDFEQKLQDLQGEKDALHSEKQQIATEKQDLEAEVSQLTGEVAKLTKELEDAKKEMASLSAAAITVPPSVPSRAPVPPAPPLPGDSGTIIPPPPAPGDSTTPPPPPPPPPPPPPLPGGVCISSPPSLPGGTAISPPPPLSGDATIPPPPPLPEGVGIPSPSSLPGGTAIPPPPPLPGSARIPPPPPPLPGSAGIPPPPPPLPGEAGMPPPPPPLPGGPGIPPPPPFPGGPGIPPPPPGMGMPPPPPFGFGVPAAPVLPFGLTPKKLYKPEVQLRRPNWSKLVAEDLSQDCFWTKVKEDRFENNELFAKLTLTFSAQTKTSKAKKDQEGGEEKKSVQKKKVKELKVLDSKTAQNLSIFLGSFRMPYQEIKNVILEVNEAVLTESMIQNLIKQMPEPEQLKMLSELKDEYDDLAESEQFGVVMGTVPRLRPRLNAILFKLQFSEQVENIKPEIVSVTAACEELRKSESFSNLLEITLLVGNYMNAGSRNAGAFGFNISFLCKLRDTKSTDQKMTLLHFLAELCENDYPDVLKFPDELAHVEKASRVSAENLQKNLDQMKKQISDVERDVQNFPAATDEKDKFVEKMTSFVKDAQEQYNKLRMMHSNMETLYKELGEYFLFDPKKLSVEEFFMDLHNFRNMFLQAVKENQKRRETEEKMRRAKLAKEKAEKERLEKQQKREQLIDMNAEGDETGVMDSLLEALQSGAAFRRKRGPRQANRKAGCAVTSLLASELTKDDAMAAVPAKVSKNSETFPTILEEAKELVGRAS
Chain of UniProt Q8IWT3 (Q8IWT3 whole entry, looked up): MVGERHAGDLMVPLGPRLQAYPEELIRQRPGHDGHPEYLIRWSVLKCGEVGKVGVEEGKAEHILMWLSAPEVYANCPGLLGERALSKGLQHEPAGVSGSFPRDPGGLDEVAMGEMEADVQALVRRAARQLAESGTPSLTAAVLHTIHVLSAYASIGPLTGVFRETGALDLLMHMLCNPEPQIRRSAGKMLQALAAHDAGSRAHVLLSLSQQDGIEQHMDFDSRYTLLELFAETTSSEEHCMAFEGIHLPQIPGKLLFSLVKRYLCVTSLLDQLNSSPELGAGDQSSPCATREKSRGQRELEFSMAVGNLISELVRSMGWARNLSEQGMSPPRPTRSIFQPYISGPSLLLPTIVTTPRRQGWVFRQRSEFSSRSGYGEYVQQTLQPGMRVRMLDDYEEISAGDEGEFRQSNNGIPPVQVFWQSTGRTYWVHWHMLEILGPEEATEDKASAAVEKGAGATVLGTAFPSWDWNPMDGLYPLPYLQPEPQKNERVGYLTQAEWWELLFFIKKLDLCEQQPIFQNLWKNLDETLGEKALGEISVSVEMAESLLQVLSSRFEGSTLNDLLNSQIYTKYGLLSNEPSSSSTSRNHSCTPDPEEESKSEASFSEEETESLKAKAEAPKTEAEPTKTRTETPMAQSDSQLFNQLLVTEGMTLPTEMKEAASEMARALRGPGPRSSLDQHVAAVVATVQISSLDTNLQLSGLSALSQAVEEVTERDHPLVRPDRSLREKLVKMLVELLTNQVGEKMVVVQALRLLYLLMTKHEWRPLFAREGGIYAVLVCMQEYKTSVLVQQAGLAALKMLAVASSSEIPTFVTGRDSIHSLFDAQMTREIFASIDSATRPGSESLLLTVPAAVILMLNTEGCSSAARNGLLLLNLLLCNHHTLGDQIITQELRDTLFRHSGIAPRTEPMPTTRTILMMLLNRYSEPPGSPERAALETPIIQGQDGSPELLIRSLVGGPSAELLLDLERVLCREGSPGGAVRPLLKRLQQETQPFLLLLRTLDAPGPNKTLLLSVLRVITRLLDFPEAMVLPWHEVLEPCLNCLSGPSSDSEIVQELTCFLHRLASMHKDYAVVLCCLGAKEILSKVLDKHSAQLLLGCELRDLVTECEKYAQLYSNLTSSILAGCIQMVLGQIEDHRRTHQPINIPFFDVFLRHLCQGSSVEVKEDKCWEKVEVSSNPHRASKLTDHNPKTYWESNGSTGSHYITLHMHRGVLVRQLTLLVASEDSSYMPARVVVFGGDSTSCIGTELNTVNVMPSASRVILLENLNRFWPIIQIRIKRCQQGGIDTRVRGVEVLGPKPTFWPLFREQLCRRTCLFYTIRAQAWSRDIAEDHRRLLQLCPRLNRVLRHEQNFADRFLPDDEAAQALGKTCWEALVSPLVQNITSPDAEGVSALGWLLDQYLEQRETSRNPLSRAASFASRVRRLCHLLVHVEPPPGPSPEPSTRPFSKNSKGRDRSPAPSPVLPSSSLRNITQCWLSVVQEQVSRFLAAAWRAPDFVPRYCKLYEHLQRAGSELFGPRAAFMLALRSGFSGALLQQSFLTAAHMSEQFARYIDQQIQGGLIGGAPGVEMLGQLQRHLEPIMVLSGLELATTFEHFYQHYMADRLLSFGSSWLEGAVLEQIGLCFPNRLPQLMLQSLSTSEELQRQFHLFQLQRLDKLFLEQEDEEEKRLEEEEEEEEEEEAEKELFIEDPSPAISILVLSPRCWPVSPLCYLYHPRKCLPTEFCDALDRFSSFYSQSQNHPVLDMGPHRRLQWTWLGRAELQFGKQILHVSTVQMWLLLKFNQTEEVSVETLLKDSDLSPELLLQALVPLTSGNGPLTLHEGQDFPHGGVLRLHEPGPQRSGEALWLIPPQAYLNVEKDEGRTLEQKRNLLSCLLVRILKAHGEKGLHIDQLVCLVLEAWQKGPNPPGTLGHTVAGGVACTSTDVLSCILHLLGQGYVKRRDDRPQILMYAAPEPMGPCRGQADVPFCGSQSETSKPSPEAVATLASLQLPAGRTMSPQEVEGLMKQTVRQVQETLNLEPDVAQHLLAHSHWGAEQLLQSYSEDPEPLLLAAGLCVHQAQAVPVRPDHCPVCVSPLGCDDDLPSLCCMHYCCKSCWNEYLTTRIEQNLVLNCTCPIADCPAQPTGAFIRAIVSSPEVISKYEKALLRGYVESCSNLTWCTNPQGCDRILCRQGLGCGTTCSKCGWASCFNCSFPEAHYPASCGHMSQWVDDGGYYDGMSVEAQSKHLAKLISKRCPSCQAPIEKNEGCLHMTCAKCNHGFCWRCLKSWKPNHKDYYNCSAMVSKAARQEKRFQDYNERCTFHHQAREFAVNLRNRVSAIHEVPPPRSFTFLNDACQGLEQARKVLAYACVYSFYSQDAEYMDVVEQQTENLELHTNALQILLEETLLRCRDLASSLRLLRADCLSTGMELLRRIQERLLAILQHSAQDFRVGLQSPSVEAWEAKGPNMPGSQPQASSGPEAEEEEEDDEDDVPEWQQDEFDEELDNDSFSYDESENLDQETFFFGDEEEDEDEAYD
Chain of UniProt Q9UBU2 (Q9UBU2 whole entry): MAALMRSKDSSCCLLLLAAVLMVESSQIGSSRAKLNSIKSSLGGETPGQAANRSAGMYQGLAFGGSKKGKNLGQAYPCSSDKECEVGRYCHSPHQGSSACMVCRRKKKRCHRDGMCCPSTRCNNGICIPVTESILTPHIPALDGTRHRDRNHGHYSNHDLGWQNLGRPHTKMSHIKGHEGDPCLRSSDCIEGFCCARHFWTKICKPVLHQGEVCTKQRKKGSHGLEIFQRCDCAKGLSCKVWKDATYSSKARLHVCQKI
Chain of UniProt P52943 (P52943 whole entry, looked up): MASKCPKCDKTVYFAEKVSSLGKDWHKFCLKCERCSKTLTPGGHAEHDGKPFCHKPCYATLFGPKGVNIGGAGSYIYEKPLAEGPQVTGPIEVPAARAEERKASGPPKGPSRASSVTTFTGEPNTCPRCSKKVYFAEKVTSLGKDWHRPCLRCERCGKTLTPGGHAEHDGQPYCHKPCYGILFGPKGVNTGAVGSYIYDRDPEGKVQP

Target	probe-labelled cysteine peptide fold change (10 µM)	probe-labelled cysteine peptide fold change (50 µM)
DDX27_Q96GQ7_248_ACIPVGLLGK (UniProt Q96GQ7)	0.238	-0.122
DIAPH1_O60610_1227_KAGCAVTSLLASELTK (UniProt O60610)	-0.218	-1.27
DEF6_Q9H4E7_266_GIIPLDAHCCVEVLPDRDGKR (UniProt Q9H4E7)	0.106	-0.227
DHX30_Q7L2E3_346_RPCTIQVPEPILR (UniProt Q7L2E3)	-0.647	-1.7
CYBB_P04839_369_IVGDWTEGLFNACGCDK (UniProt P04839)	-0.0879	0.149
COX17_Q14061_23+24_KPLKPCCACPETK (UniProt Q14061)	-0.321	-2.25
CMIP_Q8IY22_363_NGCQQPCDR (UniProt Q8IY22)	-0.29	-1.18
DDAH2_O95865_220_AMAVLTDHPYASLTLPDDAAADCLFLRPGLPGVPPFLLHR (UniProt O95865)	0.061	0.0115
CNNM4_Q6P4Q7_220_IVQNCGTEK<|>CNNM2_Q9H8M5_293_IVQNCGTEK (UniProt Q9H8M5+Q6P4Q7)	-0.2	-0.279
DDX59_Q5T1V6_453_LFKPPVLVFVDCK (UniProt Q5T1V6)	-0.33	-1.68
DHX9_Q08211_1099_LQISHEAAACITGLR (UniProt Q08211)	0.136	0.171
DDX10_Q13206_196_INNINILVCTPGR (UniProt Q13206)	0.0926	0.195
CXXC1_Q9P0U4_564_VPADEVCGCPLVR (UniProt Q9P0U4)	0.111	-0.109
DLGAP5_Q15398_129_YRPDMPCFLLSNQNAVK (UniProt Q15398)	-0.0877	-1.31
DNMT1_P26358_1476+1478_GVCSCVEAGK (UniProt P26358)	-1.56	< -5
DKK2_Q9UBU2_214_ICKPVLHQGEVCTK (UniProt Q9UBU2)	-0.0653	-0.0474
DENND6A_Q8IWF6_130_VSLHCLLDQFDK (UniProt Q8IWF6)	0.295	1.1
DCAF6_Q58WW2_513_GIGSHCK (UniProt Q58WW2)	-0.205	-0.361
DDX54_Q8TDD1_389_CSTLIVTDLAAR (UniProt Q8TDD1)	0.1	0.184
DHX9_Q08211_608+612_KDKDDDGGEDDDANCNLICGDEYGPETR (UniProt Q08211)	-0.761	-0.243
CTNNB1_P35222_520_NLALCPANHAPLR (UniProt P35222)	-0.273	1.23
CNPY2_Q9Y2B0_28_SQDLHCGACR (UniProt Q9Y2B0)	-0.272	-0.187
DHX16_O60231_932_VEVGLSSCQGDYIR (UniProt O60231)	-0.184	0.119
COLGALT1_Q8NBJ5_369_ALQAQEIECR (UniProt Q8NBJ5)	0.0256	0.125
DDX20_Q9UHI6_98_CGLDLIVQAK (UniProt Q9UHI6)	-0.0986	-0.579

Target	probe-labelled cysteine peptide fold change (10 µM)	probe-labelled cysteine peptide fold change (50 µM)
DHX30_Q7L2E3_673_GEPGGILCFLPGWQEIK (UniProt Q7L2E3)	0.357	0.169
CROT_Q9UKG9_584_SCPETDAEK (UniProt Q9UKG9)	-0.0249	0.181
DDX39A_O00148_62_AIVDCGFEHPSEVQHECIPQAILGMDVLCQAK (UniProt O00148)	0.144	0.0705
CRIP2_P52943_150_DWHRPCLR (UniProt P52943)	0.923	1.04
DENND3_A2RUS2_499_LTDTAGCR (UniProt A2RUS2)	-0.198	-0.918
COMP_P49747_371_GDACDDDIDGDR (UniProt P49747)	-1.61	-0.768
CPSF3_Q9UKF6_626_RLEIMLQDIFGEDCVSVK (UniProt Q9UKF6)	-0.0218	0.198
CRELD2_Q6UXH1_120_SEYPDLFEWFCVK (UniProt Q6UXH1)	0.199	-0.0635
DDX5_P17844_170_TLSYLLPAIVHINHQPFLERGDGPICLVLAPTR (UniProt P17844)	0.236	0.565
DBR1_Q9UK59_347_VPCNFSVTAACYDPSKPQTQMQLIHR (UniProt Q9UK59)	-0.109	-0.299
COPE_O14579_212_CSPTLLLLNGQAACHMAQGR (UniProt O14579)	0.0619	0.054
CRELD2_Q6UXH1_166_QGDGSCR (UniProt Q6UXH1)	-0.195	-0.265
DBR1_Q9UK59_36_RGPGPVDLLLCCGDFQAVR (UniProt Q9UK59)	0.0792	-0.183
DCAF12L1_Q5VU92_150_LAQDQQGCGIHAIELNPSK (UniProt Q5VU92)	-0.214	-0.239
DDX27_Q96GQ7_259_DICACAATGTGK (UniProt Q96GQ7)	0.0194	-0.0602
COPG1_Q9Y678_440_ETGLSHLCEFIEDCEFTVLATR (UniProt Q9Y678)	0.0873	0.125
DNAJC7_Q99615_175_ALEFAPACHR (UniProt Q99615)	-0.118	-0.577
DBNL_Q9UJU6-3_256_NEQGSTCASLQESAVHPR (UniProt Q9UJU6)	-0.341	-0.167
CRTAP_O75718_273_DFYLSIADHYVEVLECK (UniProt O75718)	-0.146	1.08
DNAJB1_P25685_179_VSLEEIYSGCTK (UniProt P25685)	-0.0218	0.255
DLEC1_Q9Y238_256_LEDSCR (UniProt Q9Y238)	0.773	1.66
CORO1A_P31146_332_GLEVNKCEIAR (UniProt P31146)	-0.447	-1.1
DGLUCY_Q7Z3D6-2_165_TTVPCVTHAGFCCPLVVTMRPIPK (UniProt Q7Z3D6)	0.017	-0.4
DDX18_Q9NVP1_407_ANATVDGLEQGYVVCPSEK (UniProt Q9NVP1)	-0.401	0.698
DDX55_Q8NHQ9_161_AEGLDLASCVR (UniProt Q8NHQ9)	0.187	0.31

Target	probe-labelled cysteine peptide fold change (10 µM)	probe-labelled cysteine peptide fold change (50 µM)
DCAF13_Q9NV06_215_FNPIETFLLGSCASDR (UniProt Q9NV06)	0.105	-0.0461
CNN2_Q99439_215_CASQVGMTAPGTR (UniProt Q99439)	-0.0958	-0.449
DCAF12_Q5T6F0_253_EDTNPDNCK (UniProt Q5T6F0)	-0.303	-0.538
CMTM3_Q96MX0_38_AFLCSLK (UniProt Q96MX0)	-0.91	-3.05
CUL7_Q14999_952_CQQGGIDTR (UniProt Q14999)	-0.417	-0.0198
CTSG_P08311_142_AQEGLRPGTLCTVAGWGR (UniProt P08311)	-0.0347	-0.0423
DENND3_A2RUS2_801_TECDLWHLMVK (UniProt A2RUS2)	-0.103	-0.116
CTNNA1_P35221_461_MSASQLEALCPQVINAALALAAK (UniProt P35221)	0.108	0.332
DCAF8_Q5TAQ9_256_FLPNSGDSTLAMCAR (UniProt Q5TAQ9)	-0.0556	-0.22
CSRP1_P21291_25_TVYFAEEVQCEGNSFHK (UniProt P21291)	2.29e-05	-0.0826
DKC1_O60832_74_TTHYTPLACGSNPLKR (UniProt O60832)	-0.0751	-0.244
DIAPH2_O60879_775_NEYDDLCEPEQFGVVMSSVK (UniProt O60879)	-0.117	0.261
DCXR_Q7Z4W1_58_ECPGIEPVCVDLGDWEATER (UniProt Q7Z4W1)	0.125	0.231
CRIP1_P50238_56_TLTSGGHAEHEGKPYCNHPCYAAMFGPK (UniProt P50238)	-0.447	-1.41
DCP2_Q8IU60_391_KLQDNFETDAVYDLPSSSEDQLLEHAEGQPVACNGHCK (UniProt Q8IU60)	-0.353	-1.7
DDAH2_O95865_11_CSHALIR (UniProt O95865)	0.0326	0.0102
CTU1_Q7Z7A3_144_SCCTFCGVLR (UniProt Q7Z7A3)	-0.353	-1.17
CORO1B_Q9BR76_25_NDQCYEDIR (UniProt Q9BR76)	-0.0464	-0.0083
DDX5_P17844_200_STCIYGGAPK (UniProt P17844)	-0.0442	-0.0153
CUL9_Q8IWT3_76_AEHILMWLSAPEVYANCPGLLGER (UniProt Q8IWT3)	0.0237	-0.0123
COPA_P53621_1169_NPTDAYQLNYDMHNPFDICAASYR (UniProt P53621)	0.178	0.397
CPVL_Q9H3G5_320_CTEPEDQLYYVK (UniProt Q9H3G5)	-0.128	-0.131
COMT_P21964_241_GSSCFECTHYQSFLEYR (UniProt P21964)	0.0648	-0.0597
CYB5R4_Q7L1T6_278_CQLISK (UniProt Q7L1T6)	-0.0627	-0.00326

Reference: the supplement of paper PMC12067093, “Discovery and optimisation of a covalent ligand for TRIM25 and its application to targeted protein ubiquitination” (Chemical Science, 2025)
